Data as given in ChEMBL document CHEMBL3988442, “University of Dundee, Small-Polar-MMV Screening Library” (2021).

Tests used:
[1] = molecular target: T1, Aspartate--tRNA(Asp/Asn) ligase (Mycobacterium tuberculosis (strain ATCC 25618 / H37Rv)) (UniProt P9WFW3); assay: Assay for Asp RNA synthetase-1 from Mycobacterium tuberculosis; assay type: functional; set-up: scale not given: direction of the effect not stated beside the values; conditions: 30 µM; note: in the data most compounds retested in dose-response had high values
T1 sequence (whole entry): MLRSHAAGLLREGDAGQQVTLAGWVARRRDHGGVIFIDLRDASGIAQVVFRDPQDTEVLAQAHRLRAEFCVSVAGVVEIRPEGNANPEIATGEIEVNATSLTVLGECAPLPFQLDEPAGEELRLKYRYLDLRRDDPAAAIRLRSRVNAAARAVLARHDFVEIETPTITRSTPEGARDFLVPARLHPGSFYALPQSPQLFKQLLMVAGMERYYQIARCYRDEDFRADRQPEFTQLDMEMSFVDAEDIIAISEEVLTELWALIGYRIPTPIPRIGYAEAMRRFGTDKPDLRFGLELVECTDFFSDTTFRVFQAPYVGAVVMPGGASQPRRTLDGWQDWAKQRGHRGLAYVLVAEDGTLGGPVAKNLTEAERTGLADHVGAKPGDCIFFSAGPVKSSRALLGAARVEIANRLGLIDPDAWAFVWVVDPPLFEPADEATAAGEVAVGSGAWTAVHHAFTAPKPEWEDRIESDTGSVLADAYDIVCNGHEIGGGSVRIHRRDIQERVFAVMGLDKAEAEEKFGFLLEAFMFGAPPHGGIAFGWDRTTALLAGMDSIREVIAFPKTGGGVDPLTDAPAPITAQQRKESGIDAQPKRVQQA

[2] = molecular target: Shiga toxin 2 (Escherichia coli O157:H7) (UniProt P09385+P09386); assay: E. coli 0.157:H7 Shiga Toxin SOP - stx2 screening assay; assay type: functional; set-up: scale not given: direction of the effect not stated beside the values; conditions: 30 µM

SMILES | Percent Effect [1] | Percent Effect [2]
CC(C)NC(=O)[C@@H](NC(=O)N1CCN(c2ccc(Cl)cc2)CC1)C(C)C | -2.11% | -49%
O=c1cc2c(nn1CN1CCN(c3ccccc3)CC1)CCC2 | 6.3% | -14%
CCn1cc(CN2CCCn3nc(CNC(=O)C4CCC4)cc3C2)cn1 | 4.07% | -31%
CN(C)CCN1CCO[C@H]2CN(Cc3cnn(C)c3)C[C@H]21 | -1.31% | -7.4%
Cc1cc(NC(=O)NCC(C)O)n(C)n1 (configuration not stated) | -2.68% | -5.14%
Cc1ccc(C(CNCc2cnn(C(C)C)c2)N2CCOCC2)s1 (configuration not stated) | -4.07% | -11%
Cn1c(NCC(O)c2ccc(F)cc2F)c(C#N)c(=O)n(C)c1=O (configuration not stated) | -5.91% | -8.41%
OC(COCc1ccccc1Cl)CN1CC(n2cccn2)C1 (configuration not stated) | 0.411% | 29.1%
N#Cc1ccccc1C(=O)N1C[C@H](CO)C[C@H](CN2CCCC2)C1 | -4.69% | 0.715%
c1ccc(OCC2CC3(CCN(c4ncccn4)CC3)CO2)nc1 (configuration not stated) | 4.62% | -0.916%
Cn1cccc1CN1CCC2(CCCN(C(=O)c3cnccn3)C2)C1 (configuration not stated) | 11.1% | -9.19%
